# Measured values as given in ChEMBL document CHEMBL1961873, “Compounds: GSK PKIS; Assays: Nanosyn kinase panel” (2012).
# Biological target: Rho-associated protein kinase 1 (Homo sapiens) (UniProt Q13464)
# Details: at 0.1 µM
# 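Note: values are mean percent inhibition of ROCK1.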
# Sequence of Rho-associated protein kinase 1 (Homo sapiens) (Q13464 2-1354 limits assumed): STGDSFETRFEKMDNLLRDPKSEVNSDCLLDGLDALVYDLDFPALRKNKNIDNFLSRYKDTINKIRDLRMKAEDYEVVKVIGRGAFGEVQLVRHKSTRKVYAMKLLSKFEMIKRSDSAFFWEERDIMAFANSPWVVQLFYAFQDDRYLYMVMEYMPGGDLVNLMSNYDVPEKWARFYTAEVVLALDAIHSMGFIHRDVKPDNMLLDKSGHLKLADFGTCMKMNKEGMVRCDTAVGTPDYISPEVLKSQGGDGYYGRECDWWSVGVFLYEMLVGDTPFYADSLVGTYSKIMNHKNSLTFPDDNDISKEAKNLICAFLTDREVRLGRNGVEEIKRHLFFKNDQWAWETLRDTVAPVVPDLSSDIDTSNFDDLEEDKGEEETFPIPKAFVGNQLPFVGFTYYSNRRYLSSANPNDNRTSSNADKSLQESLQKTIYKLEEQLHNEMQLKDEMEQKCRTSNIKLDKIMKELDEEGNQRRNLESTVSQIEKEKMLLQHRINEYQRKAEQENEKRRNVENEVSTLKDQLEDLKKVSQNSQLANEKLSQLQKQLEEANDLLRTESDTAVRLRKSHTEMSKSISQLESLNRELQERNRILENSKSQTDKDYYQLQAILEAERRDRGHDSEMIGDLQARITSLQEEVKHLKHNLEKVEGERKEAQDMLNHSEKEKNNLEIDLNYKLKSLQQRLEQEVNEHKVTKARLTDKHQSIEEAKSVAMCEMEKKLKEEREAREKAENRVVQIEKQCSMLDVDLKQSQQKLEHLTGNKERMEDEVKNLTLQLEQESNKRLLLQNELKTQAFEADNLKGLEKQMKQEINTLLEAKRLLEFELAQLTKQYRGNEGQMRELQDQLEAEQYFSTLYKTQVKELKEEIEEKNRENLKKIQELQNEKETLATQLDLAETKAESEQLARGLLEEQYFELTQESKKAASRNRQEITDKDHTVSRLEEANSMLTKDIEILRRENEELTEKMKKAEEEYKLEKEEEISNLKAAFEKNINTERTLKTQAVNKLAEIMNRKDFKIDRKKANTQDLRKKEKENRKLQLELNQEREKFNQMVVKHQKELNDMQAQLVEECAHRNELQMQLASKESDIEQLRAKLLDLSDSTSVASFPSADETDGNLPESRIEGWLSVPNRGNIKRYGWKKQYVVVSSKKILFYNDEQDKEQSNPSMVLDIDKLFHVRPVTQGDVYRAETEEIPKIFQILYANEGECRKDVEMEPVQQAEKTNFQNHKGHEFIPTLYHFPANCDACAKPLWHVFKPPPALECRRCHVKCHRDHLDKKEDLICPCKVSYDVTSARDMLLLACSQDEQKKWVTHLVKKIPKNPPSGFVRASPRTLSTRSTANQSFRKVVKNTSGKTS
row,SMILES,inhibition [%]
1,NC(=O)Cc1ccccc1Oc1nccc(-c2c(-c3ccc(F)cc3)ncn2C2CCNCC2)n1,0.15
2,C[C@@H](Oc1cc(-n2cnc3ccc(OC4CCN(C)CC4)cc32)sc1C(N)=O)c1ccccc1Cl,1.76
3,NS(=O)(=O)c1ccc(N/N=C2\C(=O)Nc3ccc(-c4cnco4)cc32)cc1,6.06
4,NS(=O)(=O)c1ccc(Nc2cc(-c3ccc(O)c(F)c3)n[nH]2)cc1,-0.2
5,CCS(=O)(=O)c1ccc(OC)c(Nc2ncc(-c3ccccc3Cl)o2)c1,-0.11
6,COc1cc(Nc2ncc3c(C)nc(-c4cccc(C(F)(F)F)c4)n3n2)cc(OC)c1OC,-0.86
7,Cc1ccc(C(=O)NC2CCC2)cc1-c1ccc(C(=O)NCC2CC2)cc1,1.21
8,C[C@@H](Oc1cc(-n2cnc3ccc(OCC4CCN(C)CC4)cc32)sc1C(N)=O)c1ccccc1Cl,2.64
9,Fc1ccc(-c2ncn(C3CCNCC3)c2-c2ccnc(Oc3ccc4c(c3)OCO4)n2)cc1,2.94
10,CCS(=O)(=O)c1ccc(OC)c(Nc2ncc(-c3cccc(-c4ccccc4F)c3)o2)c1,-2.02
11,CN(c1ccc(NC(=O)Nc2c(Cl)cccc2Cl)cc1)c1ccnc(Nc2cccc(CS(C)(=O)=O)c2)n1,0.85
12,O=C(NCC1CC1)c1ccc(-c2cccc(C(=O)NC3CC3)c2)cc1,1.17
13,COc1ccc2cc(-c3c(-c4ccncc4)nc(-c4ccc(S(C)(=O)=O)cc4C)n3C)ccc2c1,8.02
14,NC(=O)c1ccc(Oc2nccc(-c3c(-c4ccc(F)cc4)ncn3C3CCNCC3)n2)cc1,2.81
15,Nc1nccc(-c2c(-c3ccc(F)cc3)ncn2C2CCC(O)CC2)n1 (centres undefined),0.4
16,COc1cc2ncn(-c3cc(OCCc4ccccc4)c(C(N)=O)s3)c2cc1OC,0.26
17,Cc1ccc(NC(=O)c2ccoc2)cc1-c1ccc(C(=O)NCC2CC2)cc1,0

row,SMILES,inhibition [%]
1,COc1cc(Nc2ncc(-c3ccccc3)o2)cc(OC)c1OC,0.49
2,O=C(Nc1n[nH]c2nc(-c3ccc(O)cc3)c(Br)cc12)C1CC1,0.72
3,CCc1nccc2c1nc(-c1nonc1N)n2CC,1.09
4,COc1ccc(C2=C(N3CCc4ccccc43)C(=O)NC2=O)cc1,0.56
5,COc1ccc(-c2ccc3c(NC(=O)C4CC4)n[nH]c3n2)cc1,0.53
6,COc1cc2ncn(-c3cc(OCc4ccccc4C(F)(F)F)c(C(C)=O)s3)c2cc1OC,0.94
7,Fc1ccc(-c2ncn(C3CCNCC3)c2-c2ccnc(Oc3ccc(Oc4ccccc4)cc3)n2)cc1,2.39
8,COc1cc2ncn(-c3cc(OCc4cccs4)c(C(N)=O)s3)c2cc1OC,2.39
9,O=C(Nc1ccc(Oc2ccc3[nH]c(NC(=O)c4ccccc4)nc3c2)cc1)Nc1cc(C(F)(F)F)ccc1F,0.24
10,Fc1ccc(-c2nc3n(c2-c2ccncc2)CCS3)cc1,1.14
11,Fc1ccc(-c2ncn(C3CCNCC3)c2-c2ccnc(Oc3ccc(F)c(F)c3)n2)cc1,1.38
12,COc1cccc(/C=N/Nc2ncnc3c2cnn3-c2cccc(OC)c2)c1,2.52
13,C/C(Nc1ccc(S(N)(=O)=O)cc1)=C1/C(=O)Nc2ccccc21,2.38
14,NS(=O)(=O)c1ccc(N/N=C2\C(=O)Nc3ccc(C(=O)NCCCn4ccnc4)cc32)cc1,2.63
15,CN(C)CCOc1ccc(-c2cc(-c3ccc4c(c3)CCC4=NO)c(-c3ccncc3)o2)cc1,-1.57
16,COc1ccc2cc(-c3c(-c4ccncc4)nc(-c4ccc([S+](C)[O-])cc4C)n3C)ccc2c1 (centres undefined),-0.64
17,FC(F)(F)c1cccc(Nc2nccc(-c3cnn4nc(-c5ccccc5)ccc34)n2)c1,0.77
